# Source: PubChem BioAssay (Tox21)
# Values joined by “and” are separate entries in the source; they are usually repeats but may differ in a detail not shown here. Equal values may be shown once. A number with no mark means an inactive call. Results filed as inconclusive are left out. A call without a number means that no potency is given here. Active and inactive are the calls of the source. Unless noted, calls follow the shape of the dose curve; as a rule, active = well fitted curve in the direction sought with a large enough effect in the repeat runs; inconclusive = weak or mixed curves; inactive = no such curve, though single readings can be large; an effect the other way counts as inactive or inconclusive.
# Legend:
# [1] = molecular target: Estrogen receptor beta (Homo sapiens) (UniProt Q92731); assay: qHTS assay to identify small molecule antagonists of the estrogen receptor beta (ER-beta) signaling pathway (AID 1259378; active = well fitted inhibition curve with a large enough effect in the signal ratio in the repeat runs, not every such curve was filed as active; the % refers to the signal ratio; also: potency is read from the fitted curve at half-maximal effect)
# Method in brief: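 ER-beta-UAS-bla HEK293T (GripTite) cells in 2% charcoal-stripped FBS medium were preincubated 6 hr at 37C, dosed with compound, then stimulated with 1 nM E2 (final) for 16 hr; beta-lactamase reporter read by B/G FRET fluorescence after 2 hr substrate loading.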
# [2] = qHTS assay to identify small molecule agonists of the androgen receptor (AR) signaling pathway in the presence of an antagonist - cell viability counter screen (AID 1259379); also: nearly all actives have a fitted effect of over 25% in size; also: potency is read from the fitted curve at half-maximal effect;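 as to activity change, negative = cytotoxicity: MDA-kb2 human breast cancer cells carrying an MMTV luciferase reporter; series mostly up to about 92 µM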
# Method in brief: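 Fluorescence from CellTiter-Fluor, added after 15 hr and read 1 hr later, gave cell viability. Cells were MDA-kb2 exposed to compounds (15 concentrations) in the presence of 3.0uM nilutamide at 37C, 0% CO2.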
# [3] = qHTS assay to identify small molecule agonists of the estrogen receptor beta (ER-beta) signaling pathway - cell viability counter screen (AID 1259380); also: nearly all actives have a fitted effect of over 30% in size; also: potency is read from the fitted curve at half-maximal effect
# Method in brief: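 Same-well viability counter screen. Cells: ER-beta-UAS-bla HEK293T, plated 6 hr before compound, in 2% charcoal-stripped FBS. Compound exposure 16 hr, 37C; viability by CellTiter-Glo luminescence after 30 min at room temperature.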
# [4] = molecular target: Androgen receptor (Homo sapiens) (UniProt P10275); assay: qHTS assay to identify small molecule agonists of the androgen receptor (AR) signaling pathway in the presence of an antagonist (AID 1259381; calls by dose curve; also: nearly all actives have a fitted effect of over 15% in size)
# Method in brief: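 Cells are MDA-kb2 (human breast carcinoma, MMTV-luc, AR/GR responsive). Nilutamide is present at 3.0uM final throughout; compounds are added at 15 concentrations and incubated 16hr at 37C before ONE-Glo luminescence detection.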
# [5] = qHTS assay to identify small molecule antagonists of the estrogen receptor beta (ER-beta) signaling pathway - cell viability counter screen (AID 1259382); also: nearly all actives have a fitted effect of over 55% in size; also: potency is read from the fitted curve at half-maximal effect; as to activity change, negative = cytotoxicity: series mostly up to about 92 µM
# Method in brief: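 Following a 6 hr plating period, HEK293T cells carrying a UAS-driven beta-lactamase reporter under ER-beta control received compounds and 1nM E2 (final). After 16 hr at 37C and 2 hr substrate loading, CellTiter-Glo luminescence indicated viability.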
# [6] = molecular target: Estrogen receptor (Homo sapiens) (UniProt P03372); assay: qHTS assay to identify small molecule agonists of the estrogen receptor alpha (ER-alpha) signaling pathway in the presence of an antagonist (AID 1259383; calls by dose curve; also: top concentration of the series differs between compounds; nearly all actives have a fitted effect of over 15% in size)
# Method in brief: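 Cells are hormone-deprived for 5 days (charcoal-stripped FBS, no phenol red), plated for 24hr, spiked with 10.0nM ICI-182,780, then dosed at 15 concentrations. After 22hr at 37C, ONE-Glo luminescence reports ERE-luciferase activity.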
# [7] = molecular target: Thyrotropin receptor (Homo sapiens) (UniProt P16473); assay: qHTS assay to identify small molecule antagonists of the thyroid stimulating hormone receptor (TSHR) signaling pathway (AID 1259385; calls by dose curve; also: nearly all actives have a fitted effect of over 20% in size)
# Method in brief: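 TSHR-HEK293 cells were plated and held 18 h at 37C/5% CO2, then given compound plus Ro20-1724 and stimulated with TSH at 1.5 ng/mL final. After 30 min at room temperature, cAMP was detected with cAMP-d2/anti-cAMP-cryptate (1 h) by fluorescence.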
# [8] = molecular target: Progesterone receptor (Homo sapiens) (UniProt P06401); assay: qHTS assay to identify small molecule agonists of the progesterone receptor (PR) signaling pathway (AID 1346784; calls by dose curve; also: nearly all actives have a fitted effect of over 30% in size; also: potency is read from the fitted curve at half-maximal effect)
# Method in brief: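 Agonist mode, quantitative HTS format in a HEK 293T line expressing a UAS-controlled beta-lactamase reporter; 16 hr compound exposure at 37C in 2% charcoal-stripped FBS, then LiveBLAzer B/G FRET fluorescence.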
# [9] = qHTS assay to identify small molecule agonists or antagonists of the thyroid stimulating hormone receptor (TSHR) signaling pathway - wild type cell line counter screen (AID 1259384; calls by dose curve)
# Method in brief: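 Wild-type HEK293 cells were plated 18 h at 37 C/5% CO2, pin-dosed with compound plus Ro20-1724 medium, held 30 min at room temperature, then given cAMP-d2 and anti-cAMP-cryptate; fluorescence was read after 1 h. Fifteen concentrations, triplicate.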
# [10] = qHTS assay to identify small molecule agonists of the estrogen receptor alpha (ER-alpha) signaling pathway in the presence of an antagonist - cell viability counter screen (AID 1259386);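 also: cells exposed to compounds for 22 h at 37 °C before the viability read; nearly all actives have a fitted effect of over 30% in size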; also: potency is read from the fitted curve at half-maximal effect; as to activity change, negative = cytotoxicity: series mostly up to about 92 µM
# Method in brief: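 Cells are starved of estrogens for 5 days in charcoal-stripped serum, seeded for 24hr and co-treated with ICI-182,780 (10.0nM final) and test compounds. After 22hr at 37C, viability is read as CellTiter-Fluor fluorescence.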
# Estrogen receptor (Homo sapiens), sequence (P03372 whole entry, looked up): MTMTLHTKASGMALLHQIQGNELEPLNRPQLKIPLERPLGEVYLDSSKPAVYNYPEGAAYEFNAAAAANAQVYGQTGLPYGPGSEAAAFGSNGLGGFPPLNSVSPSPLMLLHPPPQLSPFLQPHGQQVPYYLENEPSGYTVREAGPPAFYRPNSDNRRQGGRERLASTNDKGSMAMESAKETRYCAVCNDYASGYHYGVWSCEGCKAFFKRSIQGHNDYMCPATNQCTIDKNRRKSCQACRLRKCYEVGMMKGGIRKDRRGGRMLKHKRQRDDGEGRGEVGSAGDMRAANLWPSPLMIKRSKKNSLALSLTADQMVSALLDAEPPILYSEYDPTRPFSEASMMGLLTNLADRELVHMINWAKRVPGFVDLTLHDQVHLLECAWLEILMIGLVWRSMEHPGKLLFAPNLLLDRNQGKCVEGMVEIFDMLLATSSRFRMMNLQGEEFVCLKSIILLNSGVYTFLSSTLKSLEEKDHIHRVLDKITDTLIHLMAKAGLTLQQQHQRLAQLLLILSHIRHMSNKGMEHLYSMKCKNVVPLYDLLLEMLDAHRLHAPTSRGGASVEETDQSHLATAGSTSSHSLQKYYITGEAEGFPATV
# Progesterone receptor (Homo sapiens), sequence (P06401 whole entry, looked up): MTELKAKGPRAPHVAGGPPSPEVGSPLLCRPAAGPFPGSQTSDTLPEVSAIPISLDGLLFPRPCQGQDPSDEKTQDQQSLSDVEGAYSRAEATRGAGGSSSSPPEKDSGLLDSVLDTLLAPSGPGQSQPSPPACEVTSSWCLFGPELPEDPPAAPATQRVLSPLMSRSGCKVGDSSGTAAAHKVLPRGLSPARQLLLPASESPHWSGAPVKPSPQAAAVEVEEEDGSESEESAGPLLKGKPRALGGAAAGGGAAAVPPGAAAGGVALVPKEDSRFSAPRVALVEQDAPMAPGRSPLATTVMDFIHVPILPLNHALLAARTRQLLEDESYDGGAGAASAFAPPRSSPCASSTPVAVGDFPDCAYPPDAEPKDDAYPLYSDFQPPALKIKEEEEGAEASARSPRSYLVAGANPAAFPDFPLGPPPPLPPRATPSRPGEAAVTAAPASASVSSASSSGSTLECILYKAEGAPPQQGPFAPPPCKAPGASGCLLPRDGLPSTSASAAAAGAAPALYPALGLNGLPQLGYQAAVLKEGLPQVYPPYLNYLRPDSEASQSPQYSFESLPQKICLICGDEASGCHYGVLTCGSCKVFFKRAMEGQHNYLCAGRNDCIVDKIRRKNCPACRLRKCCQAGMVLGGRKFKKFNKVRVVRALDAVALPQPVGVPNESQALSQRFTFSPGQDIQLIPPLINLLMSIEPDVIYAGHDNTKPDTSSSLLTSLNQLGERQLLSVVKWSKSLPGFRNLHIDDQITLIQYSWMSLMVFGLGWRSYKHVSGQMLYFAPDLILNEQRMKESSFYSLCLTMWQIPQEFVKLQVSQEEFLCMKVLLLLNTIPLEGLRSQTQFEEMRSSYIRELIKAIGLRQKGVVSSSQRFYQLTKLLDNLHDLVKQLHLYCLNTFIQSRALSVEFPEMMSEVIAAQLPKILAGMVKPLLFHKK
# Thyrotropin receptor (Homo sapiens), sequence (P16473 whole entry, looked up): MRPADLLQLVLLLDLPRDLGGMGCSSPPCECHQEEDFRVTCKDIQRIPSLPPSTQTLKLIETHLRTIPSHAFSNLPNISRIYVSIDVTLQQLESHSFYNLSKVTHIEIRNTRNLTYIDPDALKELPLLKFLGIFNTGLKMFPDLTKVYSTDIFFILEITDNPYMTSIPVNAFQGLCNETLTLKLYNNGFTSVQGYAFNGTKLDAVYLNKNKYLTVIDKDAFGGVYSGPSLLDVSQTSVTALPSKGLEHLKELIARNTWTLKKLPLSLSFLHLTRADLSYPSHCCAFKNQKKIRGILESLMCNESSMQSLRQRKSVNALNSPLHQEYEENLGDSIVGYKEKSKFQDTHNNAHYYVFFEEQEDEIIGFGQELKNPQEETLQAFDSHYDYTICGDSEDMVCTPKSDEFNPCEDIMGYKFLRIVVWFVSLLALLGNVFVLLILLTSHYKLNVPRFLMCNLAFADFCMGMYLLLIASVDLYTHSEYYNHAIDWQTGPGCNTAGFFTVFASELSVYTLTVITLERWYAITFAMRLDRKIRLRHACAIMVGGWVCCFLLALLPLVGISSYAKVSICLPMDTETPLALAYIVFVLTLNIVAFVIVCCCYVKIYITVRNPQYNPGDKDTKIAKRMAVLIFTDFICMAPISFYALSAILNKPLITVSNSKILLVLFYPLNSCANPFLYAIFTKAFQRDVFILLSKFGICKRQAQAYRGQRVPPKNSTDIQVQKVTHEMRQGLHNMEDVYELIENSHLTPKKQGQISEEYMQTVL
# Androgen receptor (Homo sapiens), sequence (P10275 whole entry, looked up): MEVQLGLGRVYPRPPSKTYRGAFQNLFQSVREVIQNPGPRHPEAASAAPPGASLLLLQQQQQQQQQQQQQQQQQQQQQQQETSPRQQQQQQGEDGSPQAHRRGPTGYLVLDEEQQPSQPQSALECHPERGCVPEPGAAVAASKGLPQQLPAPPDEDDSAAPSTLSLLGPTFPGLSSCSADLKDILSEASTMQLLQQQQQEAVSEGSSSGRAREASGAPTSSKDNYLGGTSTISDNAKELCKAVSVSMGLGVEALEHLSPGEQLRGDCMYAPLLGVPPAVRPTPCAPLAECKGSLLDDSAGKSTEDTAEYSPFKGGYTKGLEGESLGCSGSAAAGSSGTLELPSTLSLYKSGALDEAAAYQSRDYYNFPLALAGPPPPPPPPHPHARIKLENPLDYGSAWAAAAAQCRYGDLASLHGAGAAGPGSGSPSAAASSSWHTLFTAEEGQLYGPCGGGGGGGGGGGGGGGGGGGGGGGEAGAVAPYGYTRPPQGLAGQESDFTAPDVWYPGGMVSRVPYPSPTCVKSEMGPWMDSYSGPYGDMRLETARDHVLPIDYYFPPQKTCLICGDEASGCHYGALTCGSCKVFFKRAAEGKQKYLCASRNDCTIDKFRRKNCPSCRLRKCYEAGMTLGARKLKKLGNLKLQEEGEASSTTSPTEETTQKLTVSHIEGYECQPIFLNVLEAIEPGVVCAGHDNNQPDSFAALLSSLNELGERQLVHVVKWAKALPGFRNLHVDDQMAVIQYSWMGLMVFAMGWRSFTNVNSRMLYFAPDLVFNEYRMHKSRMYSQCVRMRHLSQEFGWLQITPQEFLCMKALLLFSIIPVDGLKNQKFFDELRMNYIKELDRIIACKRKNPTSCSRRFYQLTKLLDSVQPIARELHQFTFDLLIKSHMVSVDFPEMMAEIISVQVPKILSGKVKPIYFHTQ
# Estrogen receptor beta (Homo sapiens), sequence (Q92731 whole entry, looked up): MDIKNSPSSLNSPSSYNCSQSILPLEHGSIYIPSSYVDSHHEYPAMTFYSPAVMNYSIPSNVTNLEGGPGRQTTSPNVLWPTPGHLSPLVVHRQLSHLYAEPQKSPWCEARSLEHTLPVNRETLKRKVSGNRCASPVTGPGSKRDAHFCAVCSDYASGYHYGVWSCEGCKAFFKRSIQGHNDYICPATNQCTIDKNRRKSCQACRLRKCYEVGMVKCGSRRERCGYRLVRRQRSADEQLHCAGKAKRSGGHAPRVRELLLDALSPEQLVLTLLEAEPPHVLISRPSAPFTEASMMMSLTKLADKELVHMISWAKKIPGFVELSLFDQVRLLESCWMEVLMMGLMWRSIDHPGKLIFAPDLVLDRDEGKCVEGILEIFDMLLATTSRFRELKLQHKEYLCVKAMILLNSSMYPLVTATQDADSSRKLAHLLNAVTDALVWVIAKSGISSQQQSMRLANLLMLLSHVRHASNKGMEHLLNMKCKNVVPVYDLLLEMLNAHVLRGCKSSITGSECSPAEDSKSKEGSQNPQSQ
structure (smiles),measurement,setting,value
CCN1C(=O)c2ccccc2C1Nc1ccc(OCCN2CCCCC2)cc1 (stereo unspecified),Potency,[1],inactive
same,Potency,[2],inactive
same,Potency,[3],inactive
same,outcome,[4],inactive
same,Potency,[5],inactive
same,Potency,[6],inactive
same,Potency,[7],inactive
same,Potency,[8],inactive
Cc1c(C)c2c(c(C)c1O)CC[C@@](C)(CCC[C@H](C)CCC[C@H](C)CCCC(C)C)O2,Potency,[1],inactive
same,Potency,[2],inactive
same,Potency,[3],inactive
same,Potency,[5],inactive
same,Potency,[6],inactive
same,outcome,[9],inactive
same,Potency,[7],inactive
same,Potency,[10],inactive
same,Potency,[8],inactive
O=C(O)Cc1ccccc1Nc1c(Cl)cccc1Cl,Potency,[1],inactive
same,Potency,[2],inactive
same,Potency,[3],13.7 µM (active)
same,outcome,[4],inactive
same,Potency,[6],inactive
same,outcome,[9],inactive
same,Potency,[7],inactive
same,Potency,[10],inactive
same,Potency,[8],inactive
CCCCCCCCCCCCOCCOCCOCCOCCOCCOCCOCCOCCOCCO,Potency,[1],8.41 µM (active)
same,Potency,[2],13.3 µM (active)
same,Potency,[3],26.6 µM (active)
same,Potency,[5],29.8 µM (active)
same,Potency,[6],inactive
same,outcome,[9],inactive
same,Potency,[7],inactive
same,Potency,[10],23.7 µM (active)
CC(C(=O)O)c1ccc2c(c1)[nH]c1ccc(Cl)cc12 (stereo unspecified),Potency,[1],inactive
same,Potency,[2],inactive
same,Potency,[3],29.8 µM (active)
same,Potency,[5],inactive
same,Potency,[6],inactive
same,outcome,[9],inactive
same,Potency,[7],inactive
same,Potency,[10],inactive
OC1CCC(C2CCCCC2)CC1 (stereo unspecified),Potency,[1],inactive
same,Potency,[2],inactive
same,Potency,[3],inactive
same,Potency,[5],inactive
same,Potency,[6],inactive
same,outcome,[9],inactive
same,Potency,[7],inactive
same,Potency,[10],inactive
same,Potency,[8],inactive
C=Cc1ccccc1C=C,Potency,[1],inactive
same,Potency,[2],inactive
same,Potency,[3],inactive
same,Potency,[5],inactive
same,Potency,[6],inactive
same,outcome,[9],inactive
same,Potency,[7],inactive
same,Potency,[10],inactive
same,Potency,[8],inactive
Clc1sc(Cl)c(Cl)c1Cl,Potency,[1],inactive
same,Potency,[2],inactive
same,Potency,[3],inactive
same,outcome,[4],inactive
same,Potency,[5],inactive
same,Potency,[6],inactive
same,outcome,[9],inactive
same,Potency,[7],inactive
same,Potency,[10],inactive
same,Potency,[8],inactive
CN(C)c1ccc(C(=C2C=CC(=[N+](C)C)C=C2)c2ccc(N(C)C)cc2)cc1,Potency,[1],27.2 µM (active) and 37.6 µM (active)
same,Potency,[2],4.31 µM (active) and 13.7 µM (active) and 3.35 µM (active)
same,Potency,[3],10.8 µM (active) and 27.3 µM (active) and 13.3 µM (active)
same,outcome,[4],inactive
same,Potency,[5],21.6 µM (active) and 27.3 µM (active) and 13.3 µM (active)
same,Potency,[6],inactive
same,Potency,[10],8.59 µM (active) and 15.4 µM (active) and 5.96 µM (active)
CC(=O)CC(=O)Nc1ccc(S(=O)(=O)O)cc1,Potency,[1],inactive
same,Potency,[2],inactive
same,Potency,[3],inactive
same,Potency,[5],inactive
same,Potency,[6],inactive
same,Potency,[7],inactive
same,Potency,[10],inactive
same,Potency,[8],inactive
O=C(O)O,"activity, negative = inhibition",[1],1.94% [at 8.39 µM]
same,"activity change, negative = cytotoxicity",[2],-0.506% [at 8.39 µM]
same,"activity change, negative = cytotoxicity",[3],-10.9% [at 8.39 µM]
same,"activity change, negative = cytotoxicity",[5],-30.1% [at 8.39 µM]
same,activation,[6],10.5% [at 8.39 µM]
same,cAMP activity change,[9],-3.34% [at 8.39 µM]
same,"activity change, negative = inhibition",[7],0.713% [at 8.39 µM]
same,"activity change, negative = cytotoxicity",[10],1.41% [at 8.39 µM]
same,Potency,[8],0.373 µM (active)
CC(=O)Oc1cc2c(s1)CCN(C(C(=O)C1CC1)c1ccccc1F)C2 (stereo unspecified),Potency,[1],inactive
same,Potency,[2],inactive
same,Potency,[3],inactive
same,Potency,[5],inactive
same,Potency,[6],inactive
same,outcome,[9],inactive
same,Potency,[7],inactive
same,Potency,[10],inactive
same,Potency,[8],inactive
CC(CO)Oc1ccccc1 (stereo unspecified),Potency,[1],inactive
same,Potency,[2],inactive
same,Potency,[3],inactive
same,outcome,[4],inactive
same,Potency,[5],inactive
same,Potency,[6],inactive
same,outcome,[9],inactive
same,Potency,[7],inactive
same,Potency,[10],inactive
same,Potency,[8],inactive
CC(=O)c1ccc(C(C)=O)cc1,Potency,[1],inactive
same,Potency,[2],inactive
same,Potency,[3],inactive
same,outcome,[4],inactive
same,Potency,[5],inactive
same,outcome,[9],inactive
same,Potency,[7],inactive
same,Potency,[8],inactive
[Cu+],Potency,[1],inactive
same,Potency,[2],inactive
same,Potency,[3],inactive
same,Potency,[5],inactive
same,Potency,[6],inactive
same,outcome,[9],inactive
same,Potency,[8],inactive
C1CCC(SSC2CCCCC2)CC1,Potency,[1],inactive
same,Potency,[2],inactive
same,Potency,[3],inactive
same,Potency,[5],inactive
same,Potency,[6],inactive
same,outcome,[9],inactive
same,Potency,[10],inactive
same,Potency,[8],inactive
CC(C)(C)NSc1nc2ccccc2s1,Potency,[1],inactive
same,Potency,[2],inactive
same,Potency,[3],inactive
same,outcome,[4],inactive
same,Potency,[5],inactive
same,Potency,[6],inactive
same,outcome,[9],inactive
same,Potency,[7],inactive
same,Potency,[10],inactive
same,Potency,[8],inactive
NC(=O)c1cccc([N+](=O)[O-])c1,outcome,[4],inactive
CCCCC(CC)CN1CN(CC(CC)CCCC)CC(C)(N)C1 (stereo unspecified),outcome,[4],inactive
O=C(O)[C@H](O)[C@@H](O)[C@H](O[C@@H]1O[C@H](CO)[C@H](O)[C@H](O)[C@H]1O)[C@H](O)CO,Potency,[1],inactive
same,Potency,[3],inactive
same,Potency,[5],inactive
same,Potency,[6],inactive
same,outcome,[9],inactive
same,Potency,[7],inactive
same,Potency,[10],inactive
Cc1c(N)cccc1C(F)(F)F,Potency,[2],inactive
same,Potency,[3],inactive
same,outcome,[4],inactive
same,Potency,[5],inactive
same,outcome,[9],inactive
same,Potency,[7],inactive
same,Potency,[10],inactive
same,Potency,[8],inactive
Cc1cc(=O)oc2cc(O)cc(O)c12,Potency,[2],inactive
same,Potency,[3],inactive
same,outcome,[4],inactive
same,Potency,[5],inactive
same,Potency,[6],inactive
same,Potency,[10],inactive
Cc1cc(C(C)(C)C)c(O)c(C)c1Cn1c(=O)n(Cc2c(C)cc(C(C)(C)C)c(O)c2C)c(=O)n(Cc2c(C)cc(C(C)(C)C)c(O)c2C)c1=O,Potency,[1],inactive
same,Potency,[3],inactive
same,Potency,[5],inactive
same,Potency,[6],inactive
same,outcome,[9],inactive
same,Potency,[10],inactive
CCCC(=O)OCOC(=O)C1=C(C)NC(C)=C(C(=O)OC)C1c1cccc(Cl)c1Cl (stereo unspecified),Potency,[2],inactive
same,Potency,[3],inactive
same,outcome,[4],inactive
same,Potency,[5],inactive
same,Potency,[6],inactive
same,outcome,[9],inactive
same,Potency,[7],inactive
same,Potency,[10],inactive
same,Potency,[8],inactive
Nc1ccc(C(=O)O)c(O)c1,Potency,[2],inactive
same,Potency,[3],inactive
same,outcome,[4],inactive
same,Potency,[5],inactive
same,Potency,[7],inactive
same,Potency,[10],inactive
same,Potency,[8],inactive
